{"source": "the supplement of paper PMC10338343", "note": "± gives the standard deviation.", "data": [{"test_system": "MILI (PIWIL2) piRISC loaded with L1MC piRNA (26 nt)", "assay": "pre-steady-state target cleavage rate (min^-1); guide: L1MC piRNA 5'p-UAACUAAAUACUAUGCAAGCUGUAGG; higher = faster piRNA-guided slicing of the target", "conditions": "auxiliary factor: 500 nM mouse GTSF1", "method": "(§1)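 Cleave-'n-Seq: a library of target RNAs (target site embedded in constant flanks, ACAGCATTCCGCGTTAGTGATATCCG... 5' flank; DNA-blocked outside the site) at 0.1 nM was incubated with 1 nM active mouse MILI or MIWI piRISC (synthetic 5'-monophosphorylated piRNA guide) with or without 500 nM mouse GTSF1 at 33 °C for 1 min to 16 h. Uncleaved targets were sequenced and normalised to non-target controls, and the pooled three trials were fitted to a burst-and-steady-state model to give the pre-steady-state cleavage rate (min^-1; k3 is constrained to at most 1e-4). Sequence is the target site only; target names encode pairing extent (gX:gY) and contiguous / 1-mismatch / 2-mismatch / bulge geometry. Fits with R² ≤ 0 are excluded.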", "values": [{"sequence": "UCCUGCUACAGCUAGCAUAGAAUUUAGUUA", "pre-steady-state target cleavage rate": "0.0821 ± 0.018"}, {"sequence": "UCCUGGAUGUCGUUGCAUAGUAUCUAGUUA", "pre-steady-state target cleavage rate": "0.11 ± 0.019"}, {"sequence": "UCCUGGAUGAGGUAGCAUAGUAUUUAGUUA", "pre-steady-state target cleavage rate": "0.0611 ± 0.0091"}, {"sequence": "UCCUGGAUGUGCUUUCAUAGUAUUUAGUUA", "pre-steady-state target cleavage rate": "0.126 ± 0.018"}, {"sequence": "UCCUGGAACACCUUGCAUACUAUUUAGUUA", "pre-steady-state target cleavage rate": "0.0449 ± 0.0096"}, {"sequence": "UCCUGGAUGUCGAUGCAAAGUAUUUAGUUA", "pre-steady-state target cleavage rate": "0.00863 ± 0.0026"}, {"sequence": "UCCUGGAUCAGCAAGCAUAGUAUUUAGUAA", "pre-steady-state target cleavage rate": "0.196 ± 0.016"}, {"sequence": "UCCUGGAACAGCUUGCAUAGUAUUUACGUUA", "pre-steady-state target cleavage rate": "0.204 ± 0.027"}, {"sequence": "UCCUGGAUGAGCUGCAUAGUAUUUAGUUA", "pre-steady-state target cleavage rate": "0.101 ± 0.013"}, {"sequence": "UCCUCCUACAGCUAGCAUAGUAAUUAGUUA", "pre-steady-state target cleavage rate": "0.159 ± 0.022"}, {"sequence": "UCCUGGAACUGCUUGCUUAGUAUUUAGUUA", "pre-steady-state target cleavage rate": "0.206 ± 0.019"}, {"sequence": "UCCUGGUACAUGCUUGCAUAGUAUUUAGUUA", "pre-steady-state target cleavage rate": "0.131 ± 0.018"}, {"sequence": "UCCUGGAUCAGCUUGGAUAGUAUUAAGUUA", "pre-steady-state target cleavage rate": "0.162 ± 0.027"}, {"sequence": "UCCUGGAUCAGCUUGCAUAGUUAUUUAGUUA", "pre-steady-state target cleavage rate": "0.00888 ± 0.004"}, {"sequence": "UCCUGGAUGUCCUUGCAAUGUAUUUAGUAA", "pre-steady-state target cleavage rate": "0.0086 ± 0.0045"}, {"sequence": "UCCUGGAUGUCCUUGCCUAGUAUUUAGUUA", "pre-steady-state target cleavage rate": "0.0522 ± 0.0084"}, {"sequence": "UCCUGCUACAAGCUUGCAUAGUAUUUAGUUA", "pre-steady-state target cleavage rate": "0.157 ± 0.015"}, {"sequence": "UCCUGGAUCAGCAUUGCAUAGUAUUUAGUUA", "pre-steady-state target cleavage rate": "0.278 ± 0.024"}, {"sequence": "UCCUGCUACAGCUUGCAUUGUAUUUAGAAA", "pre-steady-state target cleavage rate": "0.111 ± 0.03"}, {"sequence": "UCCUCGUACAGCUUGCAUUGUAUUUAGUUA", "pre-steady-state target cleavage rate": "0.223 ± 0.011"}, {"sequence": "UCCUGGAUGAGCUUGCAUAGUAUUUACUUA", "pre-steady-state target cleavage rate": "0.0753 ± 0.019"}, {"sequence": "UCCUGGAUGAGCUUGCUUAGUAUUUAGUAA", "pre-steady-state target cleavage rate": "0.155 ± 0.022"}, {"sequence": "UCCUGGAACAGCUUGCAUAGUAUUAACUUA", "pre-steady-state target cleavage rate": "0.0356 ± 0.0096"}]}, {"test_system": "MILI (PIWIL2) piRISC loaded with L1MC piRNA (26 nt)", "assay": "pre-steady-state target cleavage rate (min^-1); guide: L1MC piRNA 5'p-UAACUAAAUACUAUGCAAGCUGUAGG; MIWI and MILI are mouse PIWI proteins and EfPiwi is from a freshwater sponge; tags in brackets are library labels; higher = faster piRNA-guided slicing of the target", "conditions": "auxiliary factor: none (no GTSF1)", "method": "as §1", "values": [{"sequence": "UCCUGGAUGAGGUAGCAUAGUAUUUAGUUA", "pre-steady-state target cleavage rate": "0.00664 ± 0.0022"}, {"sequence": "UCCUGGAUGUGCUUUCAUAGUAUUUAGUUA", "pre-steady-state target cleavage rate": "0.00919 ± 0.0024"}, {"sequence": "UCCUGGAUGUCGAUGCAAAGUAUUUAGUUA", "pre-steady-state target cleavage rate": "0.0036 ± 0.0027"}, {"sequence": "UCCUGGAUCAGCAAGCAUAGUAUUUAGUAA", "pre-steady-state target cleavage rate": "0.00292 ± 0.0028"}, {"sequence": "UCCUGGAACAGCUUGCAUAGUAUUUACGUUA", "pre-steady-state target cleavage rate": "0.00654 ± 0.0028"}, {"sequence": "UCCUGGAUGAGCUGCAUAGUAUUUAGUUA", "pre-steady-state target cleavage rate": "0.00501 ± 0.0028"}, {"sequence": "UCCUCCUACAGCUAGCAUAGUAAUUAGUUA", "pre-steady-state target cleavage rate": "0.00372 ± 0.0022"}, {"sequence": "UCCUGGAACUGCUUGCUUAGUAUUUAGUUA", "pre-steady-state target cleavage rate": "0.0116 ± 0.0026"}, {"sequence": "UCCUGGUACAUGCUUGCAUAGUAUUUAGUUA", "pre-steady-state target cleavage rate": "0.00627 ± 0.0036"}, {"sequence": "UCCUGGAUCAGCUUGGAUAGUAUUAAGUUA", "pre-steady-state target cleavage rate": "0.00386 ± 0.0022"}, {"sequence": "UCCUGGAUCAGCUUGCAUAGUUAUUUAGUUA", "pre-steady-state target cleavage rate": "0.00454 ± 0.0027"}, {"sequence": "UCCUGGAUGUCCUUGCCUAGUAUUUAGUUA", "pre-steady-state target cleavage rate": "0.00452 ± 0.002"}, {"sequence": "UCCUGCUACAAGCUUGCAUAGUAUUUAGUUA", "pre-steady-state target cleavage rate": "0.00805 ± 0.002"}, {"sequence": "UCCUGGAUCAGCAUUGCAUAGUAUUUAGUUA", "pre-steady-state target cleavage rate": "0.0103 ± 0.0029"}, {"sequence": "UCCUCGUACAGCUUGCAUUGUAUUUAGUUA", "pre-steady-state target cleavage rate": "0.00719 ± 0.0021"}, {"sequence": "UCCUGGAUGAGCUUGCUUAGUAUUUAGUAA", "pre-steady-state target cleavage rate": "0.00595 ± 0.0027"}]}]}
